Experimental data taken from the supplement of paper PMC11001985.

Sequence of UniProt Q96F46 (Q96F46 whole entry): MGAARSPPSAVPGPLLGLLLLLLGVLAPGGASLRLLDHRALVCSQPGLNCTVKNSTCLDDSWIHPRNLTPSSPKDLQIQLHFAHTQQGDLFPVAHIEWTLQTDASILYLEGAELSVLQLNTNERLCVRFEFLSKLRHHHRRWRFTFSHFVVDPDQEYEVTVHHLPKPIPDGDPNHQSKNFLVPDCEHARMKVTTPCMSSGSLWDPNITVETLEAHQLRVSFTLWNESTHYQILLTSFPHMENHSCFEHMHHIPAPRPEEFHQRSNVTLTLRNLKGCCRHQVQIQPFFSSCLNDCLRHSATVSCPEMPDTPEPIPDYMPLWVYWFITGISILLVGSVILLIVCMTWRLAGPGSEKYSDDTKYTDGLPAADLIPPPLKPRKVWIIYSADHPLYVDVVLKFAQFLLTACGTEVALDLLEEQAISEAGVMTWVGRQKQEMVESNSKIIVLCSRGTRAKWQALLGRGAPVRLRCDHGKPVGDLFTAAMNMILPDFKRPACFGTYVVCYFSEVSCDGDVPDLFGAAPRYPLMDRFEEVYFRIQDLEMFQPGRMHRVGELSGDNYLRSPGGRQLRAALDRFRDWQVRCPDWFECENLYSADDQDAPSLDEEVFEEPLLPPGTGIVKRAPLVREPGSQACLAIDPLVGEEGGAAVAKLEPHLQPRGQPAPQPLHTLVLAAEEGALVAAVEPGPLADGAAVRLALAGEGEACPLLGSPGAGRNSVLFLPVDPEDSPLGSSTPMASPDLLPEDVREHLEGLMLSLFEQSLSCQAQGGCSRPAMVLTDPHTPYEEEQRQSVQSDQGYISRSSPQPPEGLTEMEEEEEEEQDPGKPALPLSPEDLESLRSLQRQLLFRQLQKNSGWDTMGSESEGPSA
Sequence of UniProt Q9BVC6 (Q9BVC6 whole entry): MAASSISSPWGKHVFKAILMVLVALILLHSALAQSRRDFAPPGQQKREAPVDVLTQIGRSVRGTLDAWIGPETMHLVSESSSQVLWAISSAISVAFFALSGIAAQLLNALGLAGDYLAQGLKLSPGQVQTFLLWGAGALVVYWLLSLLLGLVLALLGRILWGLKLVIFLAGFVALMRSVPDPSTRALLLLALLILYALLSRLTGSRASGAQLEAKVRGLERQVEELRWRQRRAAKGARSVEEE
Sequence of UniProt P09972 (P09972 whole entry): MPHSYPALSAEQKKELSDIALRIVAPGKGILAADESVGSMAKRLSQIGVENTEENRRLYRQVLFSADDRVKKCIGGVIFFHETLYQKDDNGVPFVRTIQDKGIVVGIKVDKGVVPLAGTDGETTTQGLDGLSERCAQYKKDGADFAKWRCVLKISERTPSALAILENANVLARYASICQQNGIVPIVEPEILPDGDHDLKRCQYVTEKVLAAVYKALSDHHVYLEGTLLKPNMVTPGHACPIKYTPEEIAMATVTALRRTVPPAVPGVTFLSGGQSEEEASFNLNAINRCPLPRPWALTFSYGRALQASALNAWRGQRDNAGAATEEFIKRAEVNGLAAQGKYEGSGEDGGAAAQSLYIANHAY
Sequence of UniProt Q9HB71 (Q9HB71 whole entry): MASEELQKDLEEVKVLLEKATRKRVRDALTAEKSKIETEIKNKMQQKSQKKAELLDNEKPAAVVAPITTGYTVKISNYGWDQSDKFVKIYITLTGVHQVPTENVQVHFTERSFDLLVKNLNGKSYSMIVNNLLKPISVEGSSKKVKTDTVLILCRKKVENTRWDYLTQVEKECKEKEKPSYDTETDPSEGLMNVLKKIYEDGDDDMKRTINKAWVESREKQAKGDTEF
Sequence of UniProt P19256 (P19256 whole entry): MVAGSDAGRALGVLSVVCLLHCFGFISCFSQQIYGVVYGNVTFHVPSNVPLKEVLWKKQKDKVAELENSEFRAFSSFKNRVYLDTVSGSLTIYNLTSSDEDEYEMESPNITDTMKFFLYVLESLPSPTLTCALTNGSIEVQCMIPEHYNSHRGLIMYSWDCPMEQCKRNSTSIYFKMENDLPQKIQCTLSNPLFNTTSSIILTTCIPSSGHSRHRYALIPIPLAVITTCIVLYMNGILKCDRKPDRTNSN
Sequence of UniProt Q6PIU2 (Q6PIU2 whole entry): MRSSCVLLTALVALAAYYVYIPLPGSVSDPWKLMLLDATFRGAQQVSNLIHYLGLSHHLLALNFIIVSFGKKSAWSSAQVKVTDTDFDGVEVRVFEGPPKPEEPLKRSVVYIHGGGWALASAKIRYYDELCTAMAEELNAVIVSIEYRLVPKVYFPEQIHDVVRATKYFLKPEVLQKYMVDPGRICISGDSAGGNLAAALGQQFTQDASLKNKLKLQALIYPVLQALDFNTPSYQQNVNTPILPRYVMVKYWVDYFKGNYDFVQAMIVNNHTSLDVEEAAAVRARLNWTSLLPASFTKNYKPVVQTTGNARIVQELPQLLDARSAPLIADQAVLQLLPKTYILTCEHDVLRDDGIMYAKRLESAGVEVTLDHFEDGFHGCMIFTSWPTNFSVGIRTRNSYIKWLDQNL
Sequence of UniProt P02533 (P02533 whole entry): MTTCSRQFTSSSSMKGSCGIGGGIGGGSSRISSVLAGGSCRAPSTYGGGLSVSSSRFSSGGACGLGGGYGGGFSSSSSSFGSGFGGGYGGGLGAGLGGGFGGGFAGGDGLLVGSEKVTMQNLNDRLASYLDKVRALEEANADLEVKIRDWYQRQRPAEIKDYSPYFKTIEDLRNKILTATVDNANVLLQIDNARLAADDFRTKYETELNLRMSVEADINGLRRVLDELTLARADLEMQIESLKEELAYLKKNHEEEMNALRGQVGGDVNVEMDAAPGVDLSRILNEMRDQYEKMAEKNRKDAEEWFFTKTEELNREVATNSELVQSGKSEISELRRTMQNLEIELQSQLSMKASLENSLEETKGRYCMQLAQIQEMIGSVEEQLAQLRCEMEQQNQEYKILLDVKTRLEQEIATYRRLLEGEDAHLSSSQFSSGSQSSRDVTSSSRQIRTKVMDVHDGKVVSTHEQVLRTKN
Sequence of UniProt P78333 (P78333 whole entry): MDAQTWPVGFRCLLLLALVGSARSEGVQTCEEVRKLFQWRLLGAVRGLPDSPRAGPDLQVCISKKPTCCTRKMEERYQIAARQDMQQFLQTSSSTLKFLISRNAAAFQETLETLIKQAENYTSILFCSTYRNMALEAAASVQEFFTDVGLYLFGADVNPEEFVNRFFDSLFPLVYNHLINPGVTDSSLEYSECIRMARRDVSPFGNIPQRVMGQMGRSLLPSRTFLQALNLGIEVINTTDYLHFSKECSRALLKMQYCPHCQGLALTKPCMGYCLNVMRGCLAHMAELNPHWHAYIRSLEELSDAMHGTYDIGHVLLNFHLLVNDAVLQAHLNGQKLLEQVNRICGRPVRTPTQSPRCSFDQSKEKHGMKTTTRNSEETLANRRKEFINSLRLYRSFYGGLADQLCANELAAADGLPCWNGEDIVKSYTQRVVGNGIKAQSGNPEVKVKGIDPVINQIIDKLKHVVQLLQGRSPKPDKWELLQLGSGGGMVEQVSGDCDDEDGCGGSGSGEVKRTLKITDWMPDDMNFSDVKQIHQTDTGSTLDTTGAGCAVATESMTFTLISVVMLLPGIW
Sequence of UniProt Q14118 (Q14118 whole entry): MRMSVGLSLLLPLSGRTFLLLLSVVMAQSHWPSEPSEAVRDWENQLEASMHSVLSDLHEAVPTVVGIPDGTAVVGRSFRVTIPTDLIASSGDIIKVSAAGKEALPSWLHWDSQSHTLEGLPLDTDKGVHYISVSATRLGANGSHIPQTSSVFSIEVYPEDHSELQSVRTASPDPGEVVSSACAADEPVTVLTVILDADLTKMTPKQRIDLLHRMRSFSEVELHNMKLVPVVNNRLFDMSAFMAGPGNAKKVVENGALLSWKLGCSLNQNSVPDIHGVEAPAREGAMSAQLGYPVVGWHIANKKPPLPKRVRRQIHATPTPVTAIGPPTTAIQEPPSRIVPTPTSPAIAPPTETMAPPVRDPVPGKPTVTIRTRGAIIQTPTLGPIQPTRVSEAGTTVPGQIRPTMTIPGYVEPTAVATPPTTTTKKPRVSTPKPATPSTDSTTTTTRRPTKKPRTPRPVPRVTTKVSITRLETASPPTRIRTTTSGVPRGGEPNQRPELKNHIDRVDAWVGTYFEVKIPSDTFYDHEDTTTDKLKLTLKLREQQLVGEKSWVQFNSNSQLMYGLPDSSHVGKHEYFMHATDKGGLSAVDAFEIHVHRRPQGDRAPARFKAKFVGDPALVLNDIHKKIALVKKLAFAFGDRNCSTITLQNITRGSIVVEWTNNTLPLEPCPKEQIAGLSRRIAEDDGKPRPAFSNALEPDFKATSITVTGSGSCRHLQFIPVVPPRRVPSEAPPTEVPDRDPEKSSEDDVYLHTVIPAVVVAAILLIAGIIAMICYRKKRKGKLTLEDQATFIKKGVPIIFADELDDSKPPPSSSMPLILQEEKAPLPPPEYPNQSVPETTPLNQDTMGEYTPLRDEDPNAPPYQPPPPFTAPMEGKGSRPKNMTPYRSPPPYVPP
Sequence of UniProt O00571 (O00571 whole entry, looked up): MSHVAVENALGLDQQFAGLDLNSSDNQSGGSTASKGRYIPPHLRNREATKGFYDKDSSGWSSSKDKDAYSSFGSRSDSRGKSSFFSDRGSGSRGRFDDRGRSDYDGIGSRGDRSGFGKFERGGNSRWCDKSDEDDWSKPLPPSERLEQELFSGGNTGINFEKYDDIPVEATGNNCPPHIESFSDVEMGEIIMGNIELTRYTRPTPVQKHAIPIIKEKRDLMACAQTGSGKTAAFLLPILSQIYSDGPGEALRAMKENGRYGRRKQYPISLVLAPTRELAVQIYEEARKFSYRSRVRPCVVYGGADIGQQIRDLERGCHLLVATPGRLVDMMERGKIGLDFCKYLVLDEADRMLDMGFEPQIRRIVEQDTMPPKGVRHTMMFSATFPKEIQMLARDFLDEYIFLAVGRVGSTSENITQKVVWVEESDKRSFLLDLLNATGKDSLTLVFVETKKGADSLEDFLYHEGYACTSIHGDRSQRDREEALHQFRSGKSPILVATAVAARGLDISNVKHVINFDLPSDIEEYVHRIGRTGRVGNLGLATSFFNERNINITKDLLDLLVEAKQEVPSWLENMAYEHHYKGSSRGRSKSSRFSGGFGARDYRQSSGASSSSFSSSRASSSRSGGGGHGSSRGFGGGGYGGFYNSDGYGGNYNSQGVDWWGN

What follows are targets tested with C#CCNC(=O)CCSSCCC(=O)NCCc1ccc(C=O)c(C=O)c1 (assay: lysine labeling ratio R10:1 (500 µM / 50 µM probe), SILAC-ABPP in living cells; higher = lower intrinsic lysine reactivity toward the probe, active = 2 or less). Conditions: HeLa; probe concentrations 500 vs 50 µM.
Summary of the method: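 Each lysine carries an R value: the filtered median of MS1 peptide ratios of high probe to low probe, with the median then taken over forward and reverse replicates. These came from living SILAC light and heavy HeLa cells in PBS at room temperature labelled with an alkyne-tagged, disulfide-linked lysine probe at 500 µM or 50 µM, in forward and reverse swaps. The lysates were mixed, clicked to biotin-azide, trypsin-digested, captured on neutravidin, released by DTT, alkylated and run by LC-MS/MS on a TIMS-TOF Pro. The highest value allowed is 20.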
With “DDX3X (lysine site: K81) (UniProt O00571)” the “lysine labeling ratio R10:1” value was 2.77 (inactive). With “CD109 (lysine site: K471) (UniProt Q6YHK3)” the “lysine labeling ratio R10:1” value was 2.01 (inactive). With “CD58 (lysine site: K167) (UniProt P19256)” the “lysine labeling ratio R10:1” value was 2.06 (inactive). With UniProt Q15149 (lysine site: K1659) the “lysine labeling ratio R10:1” value was 6.06 (inactive). “TMEM109 (lysine site: K215) (UniProt Q9BVC6)” was tested, and the “lysine labeling ratio R10:1” value was 3.67 (inactive). With “DAG1 (lysine site: K500) (UniProt Q14118)” the “lysine labeling ratio R10:1” value was 4.65 (inactive). For “CCT8 (lysine site: K37) (UniProt P50990)”, the “lysine labeling ratio R10:1” value was 1.6 (active). With “IL17RA (lysine site: K274) (UniProt Q96F46)” the “lysine labeling ratio R10:1” value was 0.998 (active). For UniProt Q6PIU2 (lysine site: K359), the “lysine labeling ratio R10:1” value was 1.48 (active). In the case of “SLC25A5 (lysine site: K147) (UniProt P05141)”, the “lysine labeling ratio R10:1” value is reported as 4.57 (inactive). With “ALDOC (lysine site: K111) (UniProt P09972)” the “lysine labeling ratio R10:1” value was 6.08 (inactive). For UniProt P02533 (lysine site: K293), the “lysine labeling ratio R10:1” value was 2.74 (inactive). For “LAMA5 (lysine site: K113) (UniProt O15230)”, the “lysine labeling ratio R10:1” value was 4.71 (inactive). For UniProt P78333 (lysine site: K385), the “lysine labeling ratio R10:1” value was 2.8 (inactive). With B2M (lysine site: K26) (UniProt P61769) the “lysine labeling ratio R10:1” value was 10.1 (inactive). With “CACNA2D1 (lysine site: K146) (UniProt P54289)” the “lysine labeling ratio R10:1” value was 5.1 (inactive). In the case of “CACYBP (lysine site: K223) (UniProt Q9HB71)”, the “lysine labeling ratio R10:1” value is reported as 1.74 (active).
